In PubChem BioAssay (NCATS):
Values joined by “and” are separate entries in the source; they are usually repeats but may differ in a detail not shown here. Equal values may be shown once. Results filed as inconclusive are left out. A structure can be active in one record and inactive in another. Active and inactive are the calls of the source. Calls come from the whole dose curve; as a rule, active = well fitted activation curve with a large enough effect; inconclusive = small, poorly fitted or top-dose-only effect; inactive = no such curve, though single readings can be large or run the other way.

Biological target: Cellular tumor antigen p53 (Homo sapiens) (UniProt P04637)
Sequence (P04637 whole entry, looked up): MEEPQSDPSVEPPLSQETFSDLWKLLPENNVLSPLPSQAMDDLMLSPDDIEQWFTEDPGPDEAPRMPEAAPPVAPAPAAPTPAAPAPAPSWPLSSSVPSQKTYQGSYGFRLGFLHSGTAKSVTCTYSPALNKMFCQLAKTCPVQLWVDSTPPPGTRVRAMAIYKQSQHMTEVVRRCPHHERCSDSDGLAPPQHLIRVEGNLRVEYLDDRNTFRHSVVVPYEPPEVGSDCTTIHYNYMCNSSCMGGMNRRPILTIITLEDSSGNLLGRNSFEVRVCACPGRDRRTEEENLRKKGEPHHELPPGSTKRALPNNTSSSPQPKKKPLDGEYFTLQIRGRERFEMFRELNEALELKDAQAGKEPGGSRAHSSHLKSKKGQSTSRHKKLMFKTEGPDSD
Assay: Primary qHTS for small molecule compounds that upregulate eGFP-tagged delta133p53alpha (in N-terminal) cells. (AID 2060322); note: nearly all actives have a fitted effect of over 75% in size;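 for activation: cells pre-induced with doxycycline then dosed without doxycycline; series mostly up to about 56 µM; 0% = DMSO vehicle and 100% = reference activator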
Details: NCI-H358 eGFP-delta133p53alpha fluorescence, 24 h; activation: hits give high values
In short: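 NCI-H358 cells pre-induced 24 h with 10 ng/ml doxycycline for eGFP-delta133p53alpha, plated dox-free and exposed 24 h at 37C to titrated compounds. Fixed, Hoechst-stained; gated GFP peak intensity by laser scanning cytometry, normalized to DMSO (0%) and 57.5 uM 5-azacytidine (100%).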
Potency is the fitted concentration of half-maximal effect.

| Compound | activation | Potency |
| --- | --- | --- |
| Cc1c(C)c2c(c(C)c1OC(=O)CCC(=O)OCCO)CC[C@@](C)(CCC[C@H](C)CCC[C@H](C)CCCC(C)C)O2 | -20.9% (inactive) |  |
| CN1CCC[C@@H]1CCO[C@](C)(c1ccccc1)c1ccc(Cl)cc1 | 26.6% (inactive) |  |
| CNCC[C@H](Oc1cccc2ccccc12)c1cccs1 | 8.04% (inactive) | 17.4 µM (active) |
| CC1=C(CO)C(=O)O[C@@H]([C@@H](C)[C@H]2CC[C@H]3[C@@H]4C[C@H]5O[C@]56[C@@H](O)C=CC(=O)[C@]6(C)[C@@H]4CC[C@]23C)C1 |  | 3.85 µM (active) |
| Cc1[nH]cnc1CN1CCc2c(c3ccccc3n2C)C1=O | -13.4% (inactive) |  |
| CN(C)CCN(Cc1ccc(Cl)cc1)c1ccccn1 | 1.96% (inactive) |  |
| CC[C@H]1CN2CCc3cc(OC)c(OC)cc3[C@@H]2C[C@@H]1C[C@H]1NCCc2cc(OC)c(OC)cc21 | 20.5% (inactive) | 0.617 µM (active) |
| COC(=O)[C@H]1[C@H]2C[C@@H]3c4[nH]c5cc(OC)ccc5c4CCN3C[C@H]2C[C@@H](OC(=O)c2cc(OC)c(OC)c(OC)c2)[C@@H]1OC | -18% (inactive) | 27.6 µM (active) |
| C[C@]12CCC3=C4CCC(=O)C=C4CC[C@@H]3[C@H]1CC[C@@]2(O)CC#N | 7.95% (inactive) |  |
| O=[N+]([O-])c1ccc(/C=N\O)o1 | 11.9% (inactive) |  |
| COCCOC(=O)C1=C(C)NC(C)=C(C(=O)OC(C)C)C1c1cccc([N+](=O)[O-])c1 (stereo not drawn) | -10.6% (inactive) | 6.92 µM (active) |
| CC(C)=CCC/C(C)=C/CC/C(C)=C/CCC(=O)OC/C=C(\C)CCC=C(C)C | 0.565% (inactive) |  |
| CC1(C)S[C@@H]2[C@H](NC(=O)[C@H](N)c3ccccc3)C(=O)N2[C@H]1C(=O)O | -15.3% (inactive) |  |
| CC(C)=CCCC(C)=CCCC(C)=CCSc1ccccc1C(=O)O | 4.74% (inactive) |  |
| NC(=O)NO | -16.4% (inactive) and -32.9% (inactive) | 30.6 µM (active) |
| CCN(CC)CCOc1ccc(Nc2ncc3cc(-c4c(Cl)cccc4Cl)c(=O)n(C)c3n2)cc1 | -1.41% (inactive) | 5.44 µM (active) |
| COc1cccc(N(C)C(=S)Oc2ccc3c(c2)CCCC3)n1 | 25.4% (inactive) and -4.03% (inactive) |  |
| C=CCc1cc(OC)c(O)c(C(=O)NCCO)c1 | -4.18% (inactive) and -21% (inactive) |  |
| c1ccc(CC2=NCCN2)cc1 | -3.95% (inactive) |  |
| O=C(Nc1ccc(Cl)cc1)Nc1ccc(Cl)c(Cl)c1 | 0.565% (inactive) |  |
| C[C@]12CC[C@H]3[C@@H](CCC4=CC(=O)CC[C@@]43C)[C@@H]1CC[C@@H]2C(=O)CO | -5.86% (inactive) |  |
| Cc1ncc(Cl)cc1NCc1ccc(C(=O)N[C@@H](CC2CCCC2)C(=O)NC2CC2)s1 | -39.1% (inactive) |  |
| Cc1ccc(O)c([C@H](CCN(C(C)C)C(C)C)c2ccccc2)c1 | 10.7% (inactive) |  |
| O=C(O)c1ccc(OCCN2CCCCC2)cc1 | -14.1% (inactive) |  |
| C#C[C@]1(O)CC[C@H]2[C@@H]3CCC4=Cc5oncc5C[C@]4(C)[C@H]3CC[C@@]21C | -14.2% (inactive) |  |
| COc1ccc2c(c1)c(CC(=O)OC/C=C(\C)CC/C=C(\C)CCC=C(C)C)c(C)n2C(=O)c1ccc(Cl)cc1 | -1.69% (inactive) |  |
| CCCC(=O)O[C@]1(C(=O)CC)CC[C@H]2[C@@H]3CCC4=CC(=O)CC[C@]4(C)[C@H]3[C@@H](O)C[C@@]21C | -20.9% (inactive) |  |
